Source: PubChem (National Center for Advancing Translational Sciences (NCATS))
IL-1B inflam inh: blocks inflammasome-driven IL-1 beta release. activity change, % at 57.5 µM. hit rate 4.7% among 360,000. THP-1 LPS/ATP IL-1B secretion, AlphaLISA, 16 h; active compounds read low; in the data active = activity change below about -50%; inconclusive = mostly about -30% to -49%; note: % is set by controls: 0 for no effect and ±100 for the full control effect
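Secreted IL-1B measured by AlphaLISA bead assay after 16 h compound exposure of THP-1 cells; compounds (final up to 57.5 uM) added 1 h before LPS (250 ng/mL) and ATP (1.25 mM) stimulation; lower signal means less secretion.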
TDP1 cell noCPT: qHTS for Inhibitors of human tyrosyl-DNA phosphodiesterase 1 (TDP1): qHTS in cells in absence of CPT; hit rate 15% among 420,000; DT40 Tdp1-/- hTDP1 cells, no CPT, ATP luminescence, 48 h; Potency, µM (titrated, usually from 46.2 µM), without a hit: at the highest dose activity change, negative = growth inhibition, actives largely listed as inhibitors; note: potency is the fitted concentration of half-maximal effect; % is set by controls: 0 for no effect and ±100 for the full control effect; nearly all actives have a fitted effect of over 55% in size
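Chicken DT40 Tdp1-/- cells stably complemented with human TDP1 were seeded at 400 cells/well with DMSO in place of 20 nM camptothecin. After compound pinning, cells grew at least 48 hr at 37 °C; viability read by CellTiter-Glo luminescence.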
ClpP mod: qHTS Assay for Activators of ClpP; ATP-dependent Clp protease proteolytic subunit (Bacillus subtilis (strain 168)), P80244; purified B. subtilis ClpP, FRET peptide cleavage, 20 min; Potency, µM (highest dose often 57.5 µM), for inactives: at the highest dose activity change, negative = active; hit rate 1.9% among 340,000; active = well fitted falling curve with a large enough effect; inconclusive = small, poorly fitted or top-dose-only effect; inactive = no such curve, though single readings can be large or run the other way; note: potency is the fitted concentration of half-maximal effect; the source files actives as falling curves though it sought activators and does not explain the sign; nearly all actives have a fitted effect of over 65% in size
Target sequence (P80244 whole entry, looked up): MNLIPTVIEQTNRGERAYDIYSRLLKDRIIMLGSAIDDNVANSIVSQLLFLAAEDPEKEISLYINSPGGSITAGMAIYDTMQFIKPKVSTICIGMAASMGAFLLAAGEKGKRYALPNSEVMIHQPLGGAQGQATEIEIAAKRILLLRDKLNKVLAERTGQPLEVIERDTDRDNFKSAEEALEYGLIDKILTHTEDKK
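Purified B. subtilis ClpP, 10 microg/mL final in Tris/HCl pH8 with KCl, BSA, glycerol and Tween-20, cleaved an Abz/nitrotyrosine-quenched decapeptide. Fluorescence (ex 320, em 430) was read at 0 and 20 min at room temperature. Delta was normalized to 5.8 microM ADEP and DMSO/no-enzyme controls.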
DRD3 antagonist: D3 dopamine receptor (human) antagonism; D3R cells, DiscoveRx beta-arrestin luminescence, antagonist mode; active compounds read low; max response, negative = inhibition, %; hit rate 2.5% among 360,000; in the data active = max response below about -50%; inconclusive = no clear call, values can overlap the other calls; note: % is set by controls: 0 for no effect and ±100 for the full control effect
Target sequence (P35462 whole entry, looked up): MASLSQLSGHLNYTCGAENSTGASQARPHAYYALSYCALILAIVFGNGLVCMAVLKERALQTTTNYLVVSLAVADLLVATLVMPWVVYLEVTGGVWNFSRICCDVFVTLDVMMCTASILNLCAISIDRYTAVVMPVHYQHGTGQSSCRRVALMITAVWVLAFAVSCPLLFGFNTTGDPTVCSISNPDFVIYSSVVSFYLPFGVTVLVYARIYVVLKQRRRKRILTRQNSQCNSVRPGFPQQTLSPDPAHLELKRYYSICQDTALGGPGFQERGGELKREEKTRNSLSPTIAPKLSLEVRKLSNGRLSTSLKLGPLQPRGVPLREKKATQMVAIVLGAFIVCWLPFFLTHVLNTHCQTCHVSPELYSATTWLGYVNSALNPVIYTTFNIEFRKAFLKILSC
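Cells plated overnight at 1500 cells/well, then exposed to library compounds with dopamine controls for 90 minutes at 37 degrees C. DiscoveRx reagent added for 30–60 minutes at room temperature; luminescence read, quantitative HTS format.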
DRD3 agonist: activates the human D3 dopamine receptor | max activation, % | AID 652048 | P35462 | hit rate 0.58% among 410,000 | D3R DiscoveRx beta-arrestin cells, luminescence, 90 min; in the data active = max activation above about 30%; note: 0% is about no effect
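Agonist-mode cell screen: cells plated at 1500/well and incubated overnight at 37 °C, then exposed to library compounds for 90 min at 37 °C. Detection reagent was added for 30–60 min at room temperature, and luminescence was read.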
TDP1 cell CPT: growth inhibition of DT40 Tdp1-/-;hTDP1 cells with camptothecin (screen for TDP1 inhibitors); chicken DT40 Tdp1-/-;hTDP1 cells + 20 nM CPT, ATP luminescence, 48 h; Potency, µM (highest dose often 46.2 µM), inactives show top-dose activity change, negative = growth inhibition, usual class: inhibitors; hit rate 12% among 420,000; AID 686979; note: potency is the fitted concentration of half-maximal effect; % is set by controls: 0 for no effect and ±100 for the full control effect; nearly all actives have a fitted effect of over 55% in size
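Chicken DT40 Tdp1-/- cells stably complemented with human TDP1 were seeded at 400 cells/well in medium containing 20 nM camptothecin, exposed to pin-transferred compounds, and grown at 37 °C for at least 48 hr. Viability was read as ATP luminescence.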
* = called active by the depositor; ? = inconclusive; . = no result given; [ ] = another dose, or the depositor's remark. Only some compounds are listed: those with a hit (about 21% of all), similar ones and a draw of the others. Unless noted, calls come from the whole dose curve; as a rule, active = well fitted inhibition curve with a large enough effect; inconclusive = small, poorly fitted or top-dose-only effect; inactive = flat fitted curve, though single readings scatter.

SMILES	IL-1B inflam inh	TDP1 cell noCPT	ClpP mod	DRD3 antagonist	DRD3 agonist	TDP1 cell CPT
COc1ccc(Cl)cc1NC(=O)c1cc2c(=O)n3ccccc3nc2s1	.	-13%	4%	.	-2	-19%
CCOc1ccc(S(=O)(=O)N2CCN(C(=S)NCc3ccccc3)CC2)cc1	33	?	0%	-18	-11	21µM*
O=C(NNC(=O)c1cc2ccccc2cc1O)c1cccs1	176	?	.	86	9	23µM*
CN[C@H]1C[C@H]2c3[nH]c4ccccc4c3CCN2C(=O)[C@H]1[C@H](C)O	14	?	-29%	4	-4	-3%
NC(=O)COC(=O)c1c2c(nc3ccccc13)CCC2	25	-9%	-17%	5	3	2%
Cc1nn2c(=O)cc(COC(=O)c3cccc(NC(=O)c4ccc(C(C)(C)C)cc4)c3)nc2s1	.	0%	-14%	.	0	4%
Cc1cc(Cl)c2oc(C(=O)N(C)CC3CCOCC3)c(C)c2c1	2	?	-4%	-3	6	?
CSc1ccc(CCNC(=O)c2ccc(-n3c(C)cc4c3CCCC4)cc2)cc1	.	18µM*	-8%	.	-7	21µM*
Cc1ccc(C(C)C)c(OCC(=O)OCC(=O)NC2CCS(=O)(=O)C2)c1 (stereo not drawn)	-10	-2%	-4%	0	0	0%
COc1ccc(C(=O)CSc2nc3ncccc3[nH]2)cc1OC	-9	?	.	3	-9	-25%
COc1nc(-c2ccccc2)ccc1-c1noc(-c2ccccc2)n1	13	-5%	?	4	7	-2%
CCOC(=O)c1cc2c(=O)c3cc(C)ccc3oc2nc1C	-2	15µM*	.	6	1	?
Cc1cccc(C(=O)N2[C@@H](C(C)C)COc3cc(Br)ccc3S2(=O)=O)c1	-3	?	-2%	3	3	?
S=C(Nc1ccc(Oc2ccccc2)cc1)NC1CCCCCC1	-76*	23µM*	2%	-24	4	21µM*
CCc1ccc(NC(=O)CSc2nc3n[nH]c(C)c3c(=N)n2-c2cccc(OC)c2)cc1	-19	26µM*	-2%	10	-4	18µM*
O=S(=O)(NCCSc1nc2ccccc2o1)c1ccccc1	0	16µM*	1%	13	-3	16µM*
CCOc1ccc(N2CC(C)Cn3c2nc2c3c(=O)n(CC(=O)O)c(=O)n2C)cc1 (stereo not drawn)	.	1%	-6%	.	-6	-22%
COc1ccc(Br)cc1CN(C)C(=O)CNC(=O)c1ccc2ccccc2c1	-75*	?	.	2	4	-23%
O=C(O)C(=O)Nc1ncn[nH]1	19	-28%	0%	2	7	10%
COc1ccc(C2CC(=O)Nc3c2c(=O)n(C)c2nc4ccccc4n32)cc1 (stereo not drawn)	.	.	4%	.	4	.
O=C1Cc2cc(NS(=O)(=O)c3cc(F)ccc3F)cc3c2N1CCC3	5	?	.	9	-7	?
CC1=C(C)CS(=O)N(S(=O)(=O)c2ccc(Cl)cc2)C1 (stereo not drawn)	-93*	2.3µM*	0%	-88*	-3	3.7µM*
CCC(C)(C)C1CCC2(CC1)NC(=O)N(CC(=O)NCCc1c[nH]c3ccccc13)C2=O (stereo not drawn)	-21	16µM*	3%	5	1	16µM*
Cc1cccc(NC(=O)C2CCCN(S(=O)(=O)c3cccc4nsnc34)C2)c1 (stereo not drawn)	0	?	8%	8	6	?
CCOc1ccccc1C(=O)NCCN1CCC(n2c(=O)[nH]c3ccccc32)CC1	-25	29µM*	2.8µM*	-29	-14	23µM*
SMILES	IL-1B inflam inh	TDP1 cell noCPT	ClpP mod	DRD3 antagonist	DRD3 agonist	TDP1 cell CPT
CCOC(=O)C1CCN(C(=O)c2ccc3c(c2)sc2nc(-c4ccc(OC)cc4)cn23)CC1	.	23µM*	-27%	.	5	23µM*
CCOC(=O)C1CCN(Cc2cnc(Oc3ccc(C(C)(C)C)cc3)s2)CC1	47	21µM*	0%	-93*	-1	?
CN(CC(=O)Nc1cccc(F)c1)C(=O)c1ccc(OCc2cn3ccccc3n2)cc1	-2	15µM*	4%	-1	2	?
O=C(CSc1ccc(-c2ccc(Cl)cc2)nn1)NC1CCCC1	13	-17%	0%	29	15	-18%
Cc1cccc(N(C)c2nc3ccccc3c3nnc(C)n23)c1	.	29µM*	1%	.	-3	?
CCOC(=O)c1sc2nc(C)c3c(c2c1N)CC(C)(C)OC3	9	-27%	28µM*	-18	5	-8%
Cc1cccc(C(=O)Nc2cccc(C(=O)OCc3cc(=O)n4nc(C(C)C)sc4n3)c2)c1	.	15µM*	-9%	.	2	?
COc1cccc(C(=O)N2CCCC(c3nc(SCCN4CCOCC4)ncc3C)C2)c1 (stereo not drawn)	.	16µM*	.	.	.	?
Cc1oc2ncn(C)c(=O)c2c1C(=O)NCc1ccc(Cl)cc1	.	?	0%	.	6	-23%
CC(=O)N1CCN(S(=O)(=O)c2cccc(C(=O)Nc3ccc(F)c(F)c3)c2)CC1	30	?	.	6	3	?
CCc1ccc(C(=O)C[N+]2(C)CCOCC2)cc1	.	-8%	-1%	.	.	-7%
O=C1NC[C@H](Cc2ccccc2)N(C[C@@H]2CCCN2C[C@H](Cc2ccc(O)cc2)N2C[C@H](Cc3ccccc3)N(CCc3ccccc3)C(=O)C2=O)C1=O	-80*	-30%	4%	-19	-8	?
Cc1cc(N2CCN(Cc3nc(-c4ccc(F)cc4)oc3C)CC2)cc(C)n1	-6	?	-4%	-5	0	?
CN(C)CC1CCC/C(=C\c2ccc(OC(=O)/C=C/c3ccc(Cl)c(Cl)c3)cc2)C1=O (stereo not drawn)	?	0.92µM*	-4%	-9	3	0.73µM*
O=[N+]([O-])c1ccc(OCC2CC(c3ccccc3)=NO2)cc1 (stereo not drawn)	-1	?	.	-25	-1	30%
Cc1c(Nc2c3ccccc3nc3ccccc23)c(=O)n(-c2ccccc2)n1C	6	-15%	1%	-15	-4	-9%
Cc1ccc(-c2cc(C(=O)N3CCN(C(=O)c4ccco4)CC3)[nH]n2)cc1C	?	-26%	0%	-9	-6	?
CCOc1ccccc1C(=O)NCC(c1cccs1)S(=O)(=O)c1ccc(F)c(C)c1 (stereo not drawn)	.	-15%	-7%	.	-1	10%
Cc1cc[n+](CC#N)cc1	.	2%	0%	.	.	-10%
O=C(CCc1ccccc1)NC1(Cc2ccccc2)CCN(CCc2cccs2)C1=O (stereo not drawn)	?	?	-3%	-7	-10	?
COc1ccc(N2CCN(CNC(=O)c3ccccc3)CC2)cc1	-12	17%	-2%	-11	-12	-11%
CC(NC(=O)CSc1nc2sc3c(c2c(=O)n1-c1ccccc1)CCCC3)c1ccccc1 (stereo not drawn)	36	?	-18%	-8	-19	6.5µM*
